Source: PubChem (National Center for Advancing Translational Sciences (NCATS))
Only some compounds are listed: those with a hit (about 19% of all), similar ones and a draw of the others.
DT40 TDP1 no CPT: qHTS for Inhibitors of human tyrosyl-DNA phosphodiesterase 1 (TDP1): qHTS in cells in absence of CPT; DT40 Tdp1-/- hTDP1 cells, no CPT, ATP luminescence, 48 h; Potency, µM (doses to about 46.2 µM), for inactives: at the top dose activity change, negative = growth inhibition, usual class: inhibitors; hit rate 15% among 420,000; note: potency is the fitted concentration of half-maximal effect; % is set by controls: 0 for no effect and ±100 for the full control effect; nearly all actives have a fitted effect of over 55% in size
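Compound effects on proliferation are scored in DT40 Tdp1-/-;hTDP1 cells in the absence of CPT. ATP levels (CellTiter-Glo luminescence) are recorded after a ≥48 hr, 37 °C incubation.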
TDP1 block: inhibitors of human tyrosyl-DNA phosphodiesterase TDP1 | Potency, µM (highest dose often 130 µM), for inactives: top-dose activity change, negative = inhibition, usual class: inhibitors | Q9NUW8 | recombinant TDP1, AlphaScreen DNA substrate cleavage | hit rate 0.28% among 350,000; note: potency is the fitted concentration of half-maximal effect; % is set by controls: 0 for no effect and ±100 for the full control effect; nearly all actives have a fitted effect of over 40% in size
Target sequence (Q9NUW8 whole entry, looked up): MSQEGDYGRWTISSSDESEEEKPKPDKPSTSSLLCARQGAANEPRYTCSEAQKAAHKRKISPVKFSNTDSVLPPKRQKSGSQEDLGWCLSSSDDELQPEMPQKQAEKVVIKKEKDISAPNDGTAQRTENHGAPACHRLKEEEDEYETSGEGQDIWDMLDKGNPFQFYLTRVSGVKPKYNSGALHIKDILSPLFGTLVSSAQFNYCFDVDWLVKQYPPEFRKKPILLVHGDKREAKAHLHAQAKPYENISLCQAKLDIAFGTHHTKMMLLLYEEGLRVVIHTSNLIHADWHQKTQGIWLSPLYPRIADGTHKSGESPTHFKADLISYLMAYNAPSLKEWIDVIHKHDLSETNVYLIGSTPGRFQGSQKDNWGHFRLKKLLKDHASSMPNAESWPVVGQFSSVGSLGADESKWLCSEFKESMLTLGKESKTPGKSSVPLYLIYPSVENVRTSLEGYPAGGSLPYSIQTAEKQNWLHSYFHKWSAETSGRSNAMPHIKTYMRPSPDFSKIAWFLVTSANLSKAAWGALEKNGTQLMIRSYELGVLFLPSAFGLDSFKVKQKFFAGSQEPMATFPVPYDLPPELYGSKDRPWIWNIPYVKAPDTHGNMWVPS
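Enzyme-compound mixtures sat 15 min at room temperature, followed by a 5 min reaction with 15 nM final substrate and 10 min with AlphaScreen beads. Recombinant human Tdp1 was used at 1 nM final.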
TGFb inhibitor: inhibitors of TGF-b signaling; HepG2 CAGA-GFP TGF-b/SMAD3 reporter, GFP fluorescence, 18 h; TGF-beta stimulated, 500 pg/mL final; Potency, µM (highest dose often 46.1 µM), inactives show at the highest dose activity, negative = inhibition, actives largely listed as inhibitors; AID 588855; hit rate 1.2% among 410,000; note: potency is the fitted concentration of half-maximal effect; % is set by controls: 0 for no effect and ±100 for the full control effect; nearly all actives have a fitted effect of over 65% in size
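HEPG2 CAGA-GFP cells (1000/well, DMEM with 1% FBS) were pre-incubated 2 h at 37 degrees C, given compound by pin tool, then stimulated with TGF-beta at 500 pg/mL final for 18 h before per-cell GFP fluorescence imaging.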
IL-1B inflam inh: inhibitors of inflammasome signaling (IL-1 beta secretion). THP-1 LPS/ATP IL-1B secretion, AlphaLISA, 16 h; active compounds read low. activity change, % at 57.5 µM. hit rate 4.7% among 360,000. AID 743279; in the data active = activity change below about -50%; inconclusive = mostly about -30% to -49%; note: % is set by controls: 0 for no effect and ±100 for the full control effect
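THP-1 cells pretreated 1 hr with compounds (up to 57.5 uM final), then stimulated with LPS (250 ng/mL final) plus ATP (1.25 mM final); secreted IL-1B measured by AlphaLISA after 16 hr, decreased signal indicating inhibition.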
TDP1 cell CPT: growth inhibition of DT40 Tdp1-/-;hTDP1 cells with camptothecin (screen for TDP1 inhibitors) | chicken DT40 Tdp1-/-;hTDP1 cells + 20 nM CPT, ATP luminescence, 48 h | Potency, µM (doses to about 46.2 µM), without a hit: top-dose activity change, negative = growth inhibition, hits mostly inhibitors | hit rate 12% among 420,000; note: potency is the fitted concentration of half-maximal effect; % is set by controls: 0 for no effect and ±100 for the full control effect; nearly all actives have a fitted effect of over 55% in size
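Cell growth measured by CellTiter-Glo luminescence after a minimum 48 h, 37 C compound exposure with 20 nM CPT in Tdp1-knockout DT40 cells stably expressing hTDP1, seeded 400/well; qHTS titration format.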
HepG2 tox: HepG2 cytotoxicity, counter-screen for TGF-b inhibitors | hit rate 0.76% among 410,000 | Potency, µM (highest dose often 46.1 µM), for the others: at the highest dose activity change, negative = cytotoxicity, most hits filed as cytotoxic | AID 588856 | HepG2 CAGA-GFP viability, ATP luminescence, 18 h; note: potency is the fitted concentration of half-maximal effect
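HepG2 CAGA-GFP cells (1000/well, DMEM with 1% FBS) received compound, then TGF-beta at 500 pg/mL final, and were incubated 18 hours at 37 degrees C. Viability was read by CellTiter-Glo luminescence. Media-only wells were set as complete cell-killing and DMSO as no toxicity.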
An asterisk follows results filed as active. Unless noted, calls come from the whole dose curve; as a rule, active = well fitted curve in the direction sought with a large enough effect; inconclusive = small, poorly fitted or top-dose-only effect, or another doubt; inactive = no such curve, though single readings can be large; an effect the other way counts as inactive or inconclusive.

C/C=C/C1=CC(=O)C[C@H](c2ccc(OC)c(OC)c2)C1 was read as DT40 TDP1 no CPT inconclusive, TDP1 block 1%, TGFb inhibitor 12%, IL-1B inflam inh -97*, TDP1 cell CPT inconclusive and HepG2 tox -2%.
Screening C/C(=N\NC(=O)c1cc(-c2ccc(C)s2)nc2ccccc12)c1cccnc1 returned DT40 TDP1 no CPT inconclusive, TDP1 block 3%, TGFb inhibitor 1%, IL-1B inflam inh -53*, TDP1 cell CPT 12µM* and HepG2 tox 0%.
For COc1ccc2c(CNCc3ccco3)c(C(=O)O)n(Cc3ccc(F)cc3Cl)c2c1 the results were DT40 TDP1 no CPT 2.6µM*, TDP1 block 5%, TGFb inhibitor -3%, TDP1 cell CPT inconclusive and HepG2 tox -20%.
For CC(/C=N/NC(=O)c1cc(-c2cccnc2)nc2c1c(C)nn2-c1ccccc1)=C\c1ccccc1 the results were DT40 TDP1 no CPT 13µM*, TDP1 block 5%, TGFb inhibitor 12%, IL-1B inflam inh 0, TDP1 cell CPT 18µM* and HepG2 tox -2%.
For Cc1ccc(CNC(=O)c2cccc3c2C(=O)c2ccc(N4CCCCC4)cc2S3(=O)=O)cc1 the results were DT40 TDP1 no CPT inconclusive, TDP1 block -1%, TGFb inhibitor 2%, IL-1B inflam inh 13, TDP1 cell CPT 29µM* and HepG2 tox -35%.
For CCOC(=O)C1=C(C)NC(C)=C(C(=O)OCC)C1c1ccc(C)o1 the results were DT40 TDP1 no CPT inconclusive, TDP1 block 3%, TGFb inhibitor -13%, IL-1B inflam inh -9, TDP1 cell CPT inconclusive and HepG2 tox 0%.
`Cc1cc(C)cc(NC(=O)CNC(c2ccccc2)c2ccccc2)c1` gave DT40 TDP1 no CPT 10µM*, TGFb inhibitor -29%, IL-1B inflam inh -6, TDP1 cell CPT inconclusive and HepG2 tox 1%.
For CC(=O)N1c2ccccc2C(=O)C1N1CCN(c2cccc(C(F)(F)F)c2)CC1 (centres undefined) the results were DT40 TDP1 no CPT inconclusive, TDP1 block 3%, TGFb inhibitor -9%, TDP1 cell CPT inconclusive and HepG2 tox -38%.
CCOC(=O)C(=COC(=O)c1ccccc1)NC(=O)Cc1ccccc1 was read as DT40 TDP1 no CPT 4%, TGFb inhibitor 4%, IL-1B inflam inh -2, TDP1 cell CPT -26% and HepG2 tox -16%.
`CCOC(=O)[C@H]1[C@H]2COc3ccc(Cl)cc3[C@@H]2N2C(=O)CN(Cc3ccco3)C(=O)[C@@]12C` gave DT40 TDP1 no CPT inconclusive, TDP1 block 3%, TGFb inhibitor 1%, IL-1B inflam inh -10, TDP1 cell CPT 26µM* and HepG2 tox -11%.
Cc1ccc2c(c1)c1c(n2CC(O)CNC2CCCC2)CCCC1 (centres undefined) was read as DT40 TDP1 no CPT inconclusive, TDP1 block 5%, TGFb inhibitor inconclusive, IL-1B inflam inh -90*, TDP1 cell CPT inconclusive and HepG2 tox -101%.
For CCn1c(C2CC(=O)N(Cc3ccccc3)C2)nc2ccccc21 (centres undefined) the results were DT40 TDP1 no CPT -8%, TDP1 block 2%, TGFb inhibitor -18%, IL-1B inflam inh -11, TDP1 cell CPT -15% and HepG2 tox -17%.
Screening CCCc1nc(NC2CCCCC2)c(C#N)c2c1COC(C)(C)C2 returned DT40 TDP1 no CPT 29µM*, TDP1 block -1%, TGFb inhibitor -5%, IL-1B inflam inh 8, TDP1 cell CPT 18µM* and HepG2 tox 6%.
For Cc1ccc2c(COC(=O)C3CC(=O)N(c4ccc5c(c4)OCCO5)C3)cc(=O)oc2c1 (centres undefined) the results were DT40 TDP1 no CPT -6%, TDP1 block 0%, TGFb inhibitor inconclusive, IL-1B inflam inh 16, TDP1 cell CPT 2% and HepG2 tox -3%.
CCN(CC)CCCCn1c(-c2ccccc2)nc2c(NCc3ccccc3)nc(C)nc21 was read as TDP1 block 7%.
C[C@H]1CN([C@@H](C)CO)S(=O)(=O)c2ccc(Br)cc2O[C@@H]1CN(C)S(=O)(=O)c1ccccc1 was read as DT40 TDP1 no CPT inconclusive, TGFb inhibitor 3%, IL-1B inflam inh -19, TDP1 cell CPT inconclusive and HepG2 tox -5%.
Screening COc1ccc(Cn2nnc(C(=O)Nc3cc(OC)ccc3OC)c2N)cc1 returned DT40 TDP1 no CPT inconclusive, TDP1 block 6%, TGFb inhibitor inconclusive, TDP1 cell CPT 18µM* and HepG2 tox -29%.
Screening Cc1ccc(-n2c(C)cc(C(=O)CN3CCOCC3)c2C)cc1 returned DT40 TDP1 no CPT -28%, TDP1 block 3%, TGFb inhibitor 2%, IL-1B inflam inh 16, TDP1 cell CPT -18% and HepG2 tox -6%.
For CN(C(=O)c1cccc(NC(=O)Cc2ccc(NC(=O)C3CCCN(C(=O)c4ccccc4)C3)cc2)c1)C1CCCCC1 (centres undefined) the results were DT40 TDP1 no CPT inconclusive, TGFb inhibitor inconclusive, IL-1B inflam inh 20, TDP1 cell CPT inconclusive and HepG2 tox -26%.
Screening COCCN(C(=O)COC(=O)C1CCC(C(C)(C)C)CC1)c1c(N)n(Cc2ccccc2)c(=O)[nH]c1=O (centres undefined) returned DT40 TDP1 no CPT inconclusive, TDP1 block 1%, TGFb inhibitor -6%, IL-1B inflam inh -6, TDP1 cell CPT inconclusive and HepG2 tox -3%.
Cc1cc(C)nc(NS(=O)(=O)c2ccc(NC(=O)c3ccc(S(=O)(=O)N4CC(C)OC(C)C4)cc3)cc2)n1 (centres undefined) was read as DT40 TDP1 no CPT -26%, TDP1 block 6%, TGFb inhibitor 0%, IL-1B inflam inh 14, TDP1 cell CPT -6% and HepG2 tox 9%.
`COc1ccc2c3c(cccc13)C(=O)CC2` gave DT40 TDP1 no CPT 21µM*, TGFb inhibitor 46%, IL-1B inflam inh inconclusive, TDP1 cell CPT 18µM* and HepG2 tox -35%.
Screening O=C(Nc1ccccc1N1CCOCC1)c1cc(-c2ccncc2)nc2ccccc12 returned DT40 TDP1 no CPT 12µM*, TDP1 block 3%, TGFb inhibitor 2%, IL-1B inflam inh -7, TDP1 cell CPT 12µM* and HepG2 tox 12%.
COC(=O)c1c(-c2cccs2)csc1NC(=O)c1ccc(C)cc1 was read as DT40 TDP1 no CPT inconclusive, TDP1 block -14%, TGFb inhibitor -15%, TDP1 cell CPT 4% and HepG2 tox -31%.
